Experimental data: PubChem BioAssay (EPA / NIEHS)
Records with an inconclusive call do not appear. Activity calls are given as the source filed them. How the source made its calls, unless noted: active means hit-call score of the fitted dose curve at least 0.9, where 1 is the maximum; inactive means score below 0.9.

Columns and labels:
[1] = CCTE_Mundy_HCI_hN2_NOG_NeuriteLength: CCTE's Neurite Outgrowth Assay in human hN2 cells for Neurite Length, Mundy Lab (AID 2284220; active means hit-call score of the fitted dose curve at least 0.9, where 1 is the maximum)
Summary of the method: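 Using βIII-tubulin immunofluorescence and Hoechst nuclear counterstain, this component quantifies neurite length in hNP1-derived neurons.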

[2] = CCTE_Mundy_HCI_hN2_NOG_NeuronCount: CCTE's Neurite Outgrowth Assay in human hN2 cells for Neuron Count, Mundy Lab (AID 2284221; active means hit-call score of the fitted dose curve at least 0.9, where 1 is the maximum)
Summary of the method: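 Read-out is the number of betaIII-tubulin-positive neurons imaged by automated high-content analysis, with DMSO as negative control.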

[3] = BSK_BT_PBMCCytotoxicity: PBMC Cytotoxicity Assessment in the BioMAP Diversity Plus: BT Assay (AID 2284225); details: primary human B cells with PBMC;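 further: PBMC viability measured by Alamar Blue dye reduction fluorescence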
Summary of the method: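 Viability by Alamar Blue reduction (6 h, ex/em 546/580 nm) after 90 h culture of SEB/TSST-1-activated PBMC (20 ng/mL each) given compound 1 h before activation. DMSO served as baseline for curve fitting.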

[4] = BSK_BT_Bcell_Proliferation: Viability Assessment in the BioMAP Diversity Plus: BT Assay for B cell Proliferation (AID 2284227); details: primary human B cells with PBMC
Summary of the method: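 Read-out is absorbance at 560 nm from sulforhodamine B staining of total protein, reflecting relative cell numbers in a human B cell and PBMC co-culture after 72 h of chemical exposure. Values were referenced to DMSO.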

[5] = read-out: Interleukin 6 (IL6), IL6 (gene 3569); experiment: BSK_BT_xIL6: BioMAP Diversity Plus: BT Assay for Interleukin 6 (IL6) Biomarker Activity (AID 2284228); details: primary human B cells with PBMC
Summary of the method: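 Human B cell/PBMC co-culture; secreted IL-6 quantified by Luminex xMAP 24 h after chemical dosing, fitted relative to DMSO. Parallel PBMC viability by Alamar Blue after 1 h pretreatment, 20 ng/mL SEB and TSST-1, 90 h incubation.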

[6] = read-out: Interleukin 17A (IL17A), IL17A (gene 3605); experiment: BSK_BT_xIL17A: BioMAP Diversity Plus: BT Assay for Interleukin 17A (IL17A) Biomarker Activity (AID 2284229); details: primary human B cells with PBMC
Summary of the method: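 Co-culture of human B cells and PBMC, dosed for 24 h in 96-well format. Secreted IL-17A measured with Luminex xMAP; gain-direction fitting against DMSO as baseline.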

Measured: AC50

NC(=O)c1ccc(N)nc1
inactive: [1]
active: [2] 0.000862 µM

CNC(=O)CSP(=O)(OC)OC
inactive: [1]

Cc1cc(C(C)(C)c2ccc(O)c(C)c2)ccc1O
inactive: [3] | [4] | [5] | [6]

c1ccc2sc(SNC3CCCCC3)nc2c1
active: [3] 30.8 µM | [4] 29.3 µM | [6] 20 µM
inactive: [5]

CC(C)=CC1C(C(=O)OCc2cccc(Oc3ccccc3)c2)C1(C)C (stereo not given)
active: [4] 31.4 µM | [5] 11.2 µM
inactive: [3] | [6]

CCN(CC)C(=O)C(Cl)=C(C)OP(=O)(OC)OC
inactive: [3] | [4] | [5] | [6]

Oc1ccc(Cc2ccc(O)cc2)cc1
inactive: [3] | [4] | [5] | [6]

CC(C=O)Cc1ccc2c(c1)OCO2 (stereo not given)
inactive: [3] | [4] | [5] | [6]

[Cl][Sn]([c]1ccccc1)([c]1ccccc1)[c]1ccccc1
active: [3] 0.617 µM | [4] 0.423 µM | [5] 0.456 µM | [6] 0.204 µM

O=C1C=CC(=O)c2ccccc21
active: [3] 0.686 µM | [4] 0.825 µM | [5] 0.499 µM | [6] 0.482 µM

CCOP(=S)(OCC)OP(=S)(OCC)OCC
inactive: [3] | [4] | [5] | [6]

CCOP(=O)(OCC)SCCSCC
inactive: [3] | [4] | [5] | [6]

CC(C)(C)c1cc([N+](=O)[O-])cc(C(C)(C)C)c1O
inactive: [5]
active: [3] 26.2 µM | [4] 13.3 µM | [6] 13.4 µM

O=[N+]([O-])c1cccc2ccccc12
inactive: [3] | [4] | [5] | [6]

COCC(=O)N(c1c(C)cccc1C)[C@H](C)C(=O)OC
inactive: [3] | [4] | [5] | [6]

O=C(O)COc1cc(Cl)c(Cl)cc1Cl
inactive: [3] | [4] | [5] | [6]

Cc1cc(Cl)ccc1N
inactive: [3] | [4] | [5] | [6]

CCCCCCCCCCCCN(C)C
inactive: [3] | [4] | [5] | [6]

O=C(CCl)NCO
inactive: [3] | [4] | [5] | [6]

C=CC(Cl)CCl (stereo not given)
inactive: [3] | [4] | [5] | [6]

O=c1oc2ccccc2c(O)c1C(CC(O)c1ccc(-c2ccc(Br)cc2)cc1)c1ccccc1 (stereo not given)
inactive: [3] | [4] | [5] | [6]

CCOP(=S)(OCC)SCS(=O)(=O)C(C)(C)C
inactive: [3] | [4] | [5] | [6]

NC(=O)CCl
inactive: [3] | [4] | [5] | [6]

CCCCN(CCCC)C(=S)[S-].CCCCN(CCCC)C(=S)[S-].[Ni+2]
inactive: [3] | [4] | [5] | [6]

O=S(=O)(C(Cl)(Cl)Cl)C(Cl)(Cl)Cl
active: [3] 3.65 µM | [4] 2.48 µM | [5] 3.85 µM | [6] 3.08 µM

Nc1c(Oc2ccccc2)cc(O)c2c1C(=O)c1ccccc1C2=O
inactive: [3] | [4] | [5] | [6]

Cc1ccc(OP(=O)(Oc2ccc(C)cc2C)Oc2ccc(C)cc2C)c(C)c1
active: [3] 5.32 µM | [4] 20 µM | [5] 11.7 µM | [6] 20 µM

CCOC(=O)CCN(SN(C)C(=O)Oc1cccc2c1OC(C)(C)C2)C(C)C
active: [3] 25.9 µM | [4] 28.9 µM | [5] 33.4 µM | [6] 26.5 µM

O=[N+]([O-])c1ccc(Nc2ccccc2)cc1
inactive: [3] | [4] | [5] | [6]

C#CCOC(=O)/C=C(C)/C=C/CC(C)CCCC(C)C (stereo not given)
inactive: [3] | [4] | [5] | [6]
